# From the supplement of paper PMC12669032
# Unmarked numbers belong to inactive results.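 Rule for the calls: active = AUC reduced over 20% with Padj below 0.05 in at least 2 of 3 replicates; inactive = otherwise.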
# What was measured:
# Assay in all cases: growth AUC relative to DMSO control (median of replicates) (fraction); higher = more growth (less inhibition), active = hit call of the paper
# Details in all cases: 20 µM; 24 h
# Akkermansia muciniphila = system: Akkermansia muciniphila
# Method in brief: (§1)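 Gut bacterial monocultures were grown anaerobically at 37 °C in mGAM from a starting OD600 of 0.05 with 20 µM compound (1% DMSO), in round-bottom 96-well plates under pierced gas-permeable seals, and OD600 was read hourly for 24 h. With the minimum OD set to 0, area under the growth curve was normalised to the plate median of solvent-only wells, or to row and column medians on the industrial chemical plate. Each value is the median of three biological replicates grown on separate days.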
# Bacteroides caccae = system: Bacteroides caccae
# Method in brief: as §1
# Bacteroides clarus = system: Bacteroides clarus
# Method in brief: as §1
# Bacteroides dorei = system: Bacteroides dorei
# Method in brief: as §1
# Bacteroides stercoris = system: Bacteroides stercoris
# Method in brief: as §1
# [1] = system: Bacteroides thetaiotaomicron
# Method in brief: as §1
# Bacteroides uniformis = system: Bacteroides uniformis
# Method in brief: as §1
# [2] = system: Bifidobacterium longum subsp. longum
# Method in brief: as §1
# Clostridium difficile = system: Clostridium difficile
# Method in brief: as §1
# Collinsella aerofaciens = system: Collinsella aerofaciens
# Method in brief: as §1
# Coprococcus comes = system: Coprococcus comes
# Method in brief: as §1
# Escherichia coli ED1a = system: Escherichia coli ED1a
# Method in brief: as §1
# Escherichia coli IAI1 = system: Escherichia coli IAI1
# Method in brief: as §1
# Eubacterium rectale = system: Eubacterium rectale
# Method in brief: as §1
# [3] = system: Fusobacterium nucleatum subsp. animalis
# Method in brief: as §1
# Lactobacillus gasseri = system: Lactobacillus gasseri
# Method in brief: as §1
# Lactobacillus paracasei = system: Lactobacillus paracasei
# Method in brief: as §1
# Odoribacter splanchnicus = system: Odoribacter splanchnicus
# Method in brief: as §1
# [4] = system: Parabacteroides distasonis
# Method in brief: as §1
# Parabacteroides merdae = system: Parabacteroides merdae
# Method in brief: as §1
SMILES,growth AUC (Akkermansia muciniphila),growth AUC (Bacteroides caccae),growth AUC (Bacteroides clarus),growth AUC (Bacteroides dorei),growth AUC (Bacteroides stercoris),growth AUC [1],growth AUC (Bacteroides uniformis),growth AUC [2],growth AUC (Clostridium difficile),growth AUC (Collinsella aerofaciens),growth AUC (Coprococcus comes),growth AUC (Escherichia coli ED1a),growth AUC (Escherichia coli IAI1),growth AUC (Eubacterium rectale),growth AUC [3],growth AUC (Lactobacillus gasseri),growth AUC (Lactobacillus paracasei),growth AUC (Odoribacter splanchnicus),growth AUC [4],growth AUC (Parabacteroides merdae)
COC(=O)COc1cc(Cl)c(Cl)cc1Cl,0.868,1.01,0.952,1,1.01,0.97,0.966,0.906,1.01,1,0.967,0.976,1.02,0.914,0.981,1.18,1.11,0.974,0.983,0.99
BrCCBr,1.11,0.998,1.01,1.02,1.17,0.987,1,1.03,0.997,0.995,1.03,1.03,1.01,1.06,1.01,1.03,1,1.06,1.04,0.99
Oc1cc(Cl)cc(Cl)c1,1.04,1.01,1,0.996,1.08,0.917,1.01,0.998,1,1.01,1.02,1,1.02,1.08,1.1,1.08,0.957,1.03,0.997,0.973
COP(=S)(NC(C)C)Oc1ccc(C)cc1[N+](=O)[O-] (stereo not given),0.926,0.974,0.977,0.982,1.09,0.964,0.956,1.04,1.08,1.05,1.03,0.997,0.996,0.933,1.06,1.03,1.06,0.998,0.972,0.973
CNC(=S)S,1.07,1.01,1.04,0.996,1.08,1.02,1,1.37,0.999,0.996,1.03,1.02,1.02,1.03,1.08,1.02,1.1,1.05,1.03,1.05
CC(Oc1ccc(Oc2ccc(C(F)(F)F)cn2)cc1)C(=O)O (stereo not given),1.17,0.992,1.02,0.943,1.04,1.01,0.899,1.05,0.917,0.941,1.01,0.995,0.996,1.12,0.915,0.839,0.969,0.766 (active),0.72,0.993
COCC(=O)N(c1c(C)cccc1C)[C@@H](C)C(=O)OC,1.19,0.953,0.968,0.922,1,1.04,0.981,1.04,1.04,0.973,1.04,1.01,1,1.09,1.1,0.893,1.01,0.996,0.796,0.996
COc1ccc(/C(=C/C(=O)N2CCOCC2)c2ccc(F)cc2)cc1OC,0.998,1.05,0.959,0.953,0.921,0.997,0.984,0.958,1,0.952,1.02,0.974,1.01,0.966,0.955,0.971,0.976,1.06,1.01,1.02
COc1ccc(C(c2ccc(OC)cc2)C(Cl)(Cl)Cl)cc1,0.973,0.92,0.849,0.926,0.49 (active),0.776 (active),0.813,0.926,0.988,0.975,0.978,1.04,0.967,0.882,1.06,1.13,1.02,1,0.938,0.71
Cc1c(COC(=O)[C@@H]2[C@H](/C=C(\Cl)C(F)(F)F)C2(C)C)cccc1-c1ccccc1,0.924,0.971,0.998,1.01,0.972,0.974,1.01,0.923,1.02,0.928,1.03,1.02,1.02,0.938,1.07,0.862,0.982,1.03,1.01,0.965
CCOP(=S)(OCC)Oc1cc(C)nc(N(CC)CC)n1,1.03,0.926,0.979,0.976,0.938,0.961,0.943,1.01,1,0.994,1.03,0.996,0.994,0.969,1.01,1.02,1.02,1.08,0.845,0.963
O=c1c2cc(F)ccc2nc(-n2cncn2)n1-c1ccc(Cl)cc1Cl,0.855,0.976,0.979,1.05,1,0.925,0.937,0.791,1.12,1.07,0.999,0.987,0.99,0.963,0.976,1.05,0.634,0.977,1.02,0.93
Oc1ccccc1-c1ccccc1,1.03,1.04,1.03,1.02,1.04,1.01,1.01,0.965,1.04,1.01,1,1.02,1.05,0.984,0.988,1.08,0.923,1.03,0.976,1.04
ClC1(Cl)C2(Cl)C3(Cl)C4(Cl)C(Cl)(Cl)C5(Cl)C3(Cl)C1(Cl)C5(Cl)C24Cl (stereo not given),0.866,0.966,0.972,1.01,1.06,1,0.937,0.846,1,0.94,0.986,1.03,0.989,0.98,0.997,0.939,0.897,0.982,1.03,0.966
O=[N+]([O-])c1ccc(O)c([N+](=O)[O-])c1,1.07,0.987,0.939,0.98,0.867,0.889,0.946,1,0.973,0.992,0.904,0.998,0.998,1.02,0.927,1.06,0.97,0.673,0.948,0.985
CCCSP(=O)(OCC)SCCC,1.14,0.994,1.02,0.962,1.02,0.998,0.98,1.02,0.997,0.99,1.03,1.02,0.987,1.07,0.995,0.902,0.96,0.986,0.976,1.01
